{
  "source": "PubChem BioAssay (Tox21)",
  "note": "A number with no mark means an inactive call. A call without a number means that no potency is given here. Active and inactive are the calls of the source. Calls come from the whole dose curve; as a rule, active = well fitted activation curve with a large enough effect in the repeat runs; inconclusive = weak or mixed curves; inactive = flat fitted curve, though single readings scatter. Potency is the fitted concentration of half-maximal effect.",
  "data": [
    {"assay": "A CellTox Green Cytotoxicity Assay to monitor cytotoxicity in HepG2 cells - 0 hour (AID 1224882); note: nearly all actives have a fitted effect of over 35% in size", "details": "CellTox Green fluorescence; series mostly up to 76.8 µM", "description": "National Center for Advancing Translational Sciences [NCATS]\nNIH Chemical Genomics Center [NCGC]\nU.S. Environmental Protection Agency [EPA]\nNational Institutes of Environmental Health Sciences [NIEHS]\nNational Toxicology Program [NTP]\nCell-based models are critical for drug discovery. Determining the natural cytotoxic effects resulting from test compounds is an essential research activity. A CellTox Green Cytotoxicity Assay to monitor cytotoxicity in real time of continues cell culture during 40 hours of the compound treatment was used to screen Tox21 10K library compounds in HepG2 cells. CellTox Green Cytotoxicity Assay is a nonlytic, homogeneous, biofluorescent method to measure cytotoxicity in cell culture after experimental manipulation. The assay system uses a proprietary asymmetric cyanine dye that is excluded from viable cells but preferentially stains the dead cell's DNA. […] Viable cells produce no appreciable increases in fluorescence. Therefore, the fluorescence signal produced by the binding interaction with dead cell DNA is proportional to cytotoxicity.\nThe mixture of HepG2 cell suspension and reagents were dispensed at 600cells/6 ul/well in 1536-well tissue culture treated black solid bottom plates using a Multidrop dispenser. After the assay plates were incubated at a 37 C/5% CO2 incubator for 5 hours, 23 nL of compounds dissolved in DMSO, positive and negative controls was transferred to the assay plate by a pintool work station. The plates were incubated at 37 C for 40 hours. The fluorescence intensity were measured at 0h, 8h, 16h, 24h, 32h and 40h time points using ViewLux plate reader during compound treatment.", "values": [
      {"smiles": "CCCCCCCCCCCc1ccccc1", "Potency": "inactive"},
      {"smiles": "C[N+](C)(C)CCOC(=O)CCC(=O)OCC[N+](C)(C)C", "Potency": "inactive"},
      {"smiles": "O=C(Nc1ccc(S(=O)(=O)N2CCOCC2)cc1)c1cc(Cl)ccc1NS(=O)(=O)c1ccc(Cl)s1", "Potency": "21.3 µM (active)"},
      {"smiles": "Nc1cc(C(=O)O)c(O)c(S(=O)(=O)O)c1", "Potency": "inactive"},
      {"smiles": "NCCCN1CCOCC1", "Potency": "inactive"},
      {"smiles": "CC(C)(C)OCC1CO1", "note": "(stereo not given)", "Potency": "inactive"},
      {"smiles": "CC(C)(C)Cl", "Potency": "inactive"},
      {"smiles": "Cc1[nH]c(C)c(Cl)c(=O)c1Cl", "cytotoxicity": "-3.1% [at 15.8 µM]"},
      {"smiles": "CC(C)CC(=O)C1C(=O)c2ccccc2C1=O", "Potency": "inactive"},
      {"smiles": "COc1cccc(N(C)C(=S)Oc2ccc3c(c2)CCCC3)n1", "Potency": "inactive"},
      {"smiles": "O=C(O)CC(=O)C(=O)O", "Potency": "inactive"},
      {"smiles": "O=C(Nc1ccccc1)c1ccccc1O", "Potency": "inactive"},
      {"smiles": "CCO[C@H](Cc1ccc(OCCc2ccc(OS(C)(=O)=O)cc2)cc1)C(=O)O", "Potency": "inactive"},
      {"smiles": "c1ccc(C(O[C@H]2CCCN(CCc3ccc4c(c3)OCO4)C2)c2ccccc2)cc1", "Potency": "inactive"},
      {"smiles": "Cc1cc(C(=O)O)ccc1[N+](=O)[O-]", "Potency": "inactive"},
      {"smiles": "C[C@H](CCC(=O)O)[C@H]1CC[C@H]2[C@@H]3CC[C@@H]4C[C@H](O)CC[C@]4(C)[C@H]3C[C@H](O)[C@]12C", "Potency": "inactive"},
      {"smiles": "CN1C[C@H]2c3ccccc3Oc3ccc(Cl)cc3[C@@H]2C1", "Potency": "inactive"},
      {"smiles": "CC(C)(O)c1ccc(CNC(=O)c2cccnc2Oc2ccc(F)cc2)cc1", "Potency": "inactive"},
      {"smiles": "CCCCCCCC#N", "Potency": "inactive"},
      {"smiles": "Nc1c(CC(=O)O)cccc1C(=O)c1ccc(Br)cc1", "Potency": "inactive"},
      {"smiles": "CCCn1cnc2c1c(=O)n(CCCCC(C)=O)c(=O)n2C", "Potency": "inactive"},
      {"smiles": "NC(=O)C(c1ccccc1)(c1ccccc1)[C@@H]1CCN(CCc2ccc3c(c2)CCO3)C1", "Potency": "23.9 µM (active)"},
      {"smiles": "CC(=O)[O][Al][O]C(C)=O", "Potency": "inactive"},
      {"smiles": "O=C(OCCCCCCOC(=O)c1ccccc1)c1ccccc1", "Potency": "inactive"},
      {"smiles": "COc1cc2nc(N3CCN(C(=O)C4COc5ccccc5O4)CC3)nc(N)c2cc1OC", "note": "(stereo not given)", "Potency": "inactive"},
      {"smiles": "CCCC(=O)Nc1ccc(O)c(C(C)=O)c1", "Potency": "inactive"},
      {"smiles": "CCCCC(CC)CN1C(=O)C2C3C=CC(C3)C2C1=O", "note": "(stereo not given)", "Potency": "inactive"},
      {"smiles": "OC[C@H]1O[C@@H](OCCc2ccc(O)cc2)[C@H](O)[C@@H](O)[C@@H]1O", "Potency": "inactive"},
      {"smiles": "CCOC(=O)c1cccnc1", "Potency": "inactive"},
      {"smiles": "CCCCOC(=O)CCCCCCCC(=O)OCCCC", "Potency": "inactive"},
      {"smiles": "COC(C)OC", "Potency": "inactive"},
      {"smiles": "NC(N)=NCCC[C@H](N)C(=O)O", "cytotoxicity": "1.18% [at 6.97 µM]"},
      {"smiles": "CN(C)CCN(Cc1ccccc1)c1ccccn1", "Potency": "inactive"},
      {"smiles": "CC(C)Nc1ccc(NC(C)C)c2c1C(=O)c1ccccc1C2=O", "Potency": "inactive"},
      {"smiles": "CCCCC", "Potency": "inactive"},
      {"smiles": "Nc1cccc([N+](=O)[O-])c1", "Potency": "inactive"},
      {"smiles": "O=C(O)CNCC(=O)O", "cytotoxicity": "-10.6% [at 6.97 µM]"},
      {"smiles": "O=[N+]([O-])c1ccc2[nH]ncc2c1", "Potency": "inactive"},
      {"smiles": "c1ccc(-c2ccccn2)nc1", "Potency": "inactive"},
      {"smiles": "CCCNCC(O)COc1ccccc1C(=O)CCc1ccccc1", "note": "(stereo not given)", "Potency": "inactive"}
    ]}
  ]
}
